SMILES strings stand for the structures. Records with an inconclusive call do not appear. More than one record can exist for a structure, and the calls need not agree. The source made the active and inactive calls. Calls follow the shape of the full dose curve.

From PubChem BioAssay (Tox21) come the findings set out here.

In experiment [1] the target is Acetylcholinesterase (Homo sapiens) (UniProt P22303). Description: Acetylcholinesterase (AChE) small molecule antagonists: colormetric cell-based qHTS assay (AID 1347395). Also: nearly all actives have a fitted effect of over 30% in size. An outline of the steps: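 Neuroblastoma line SH-SY5Y supplied the enzyme; cells were preincubated with compound for 30 min at 37 C and 5% CO2. Acetylthiocholine with DTNB was then added for 90 min at 37 C, and thiocholine was measured by colour.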
Sequence of Acetylcholinesterase (Homo sapiens) (P22303 whole entry, looked up): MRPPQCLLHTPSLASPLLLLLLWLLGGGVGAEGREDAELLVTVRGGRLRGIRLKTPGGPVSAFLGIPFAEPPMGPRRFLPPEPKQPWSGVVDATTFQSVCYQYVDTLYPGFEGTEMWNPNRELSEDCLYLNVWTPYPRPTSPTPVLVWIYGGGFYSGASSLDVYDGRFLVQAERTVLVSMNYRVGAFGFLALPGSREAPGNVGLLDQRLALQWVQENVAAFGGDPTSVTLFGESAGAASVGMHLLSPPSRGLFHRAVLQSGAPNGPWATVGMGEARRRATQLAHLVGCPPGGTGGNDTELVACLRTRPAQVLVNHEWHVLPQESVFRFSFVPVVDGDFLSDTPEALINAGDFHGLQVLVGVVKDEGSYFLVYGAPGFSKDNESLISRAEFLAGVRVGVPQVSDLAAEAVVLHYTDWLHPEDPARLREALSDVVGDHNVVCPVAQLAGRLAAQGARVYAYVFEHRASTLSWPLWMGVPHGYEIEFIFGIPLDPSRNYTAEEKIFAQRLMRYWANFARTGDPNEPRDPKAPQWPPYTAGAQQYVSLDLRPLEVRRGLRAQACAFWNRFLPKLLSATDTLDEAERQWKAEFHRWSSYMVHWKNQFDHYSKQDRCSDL

For experiment [2] the target is unchanged. Description: Acetylcholinesterase (AChE) small molecule antagonists: enzyme-based qHTS assay (AID 1347397). Also: nearly all actives have a fitted effect of over 55% in size. The note with it: Potency: AChE enzyme activity inhibition; outcome: AChE enzyme activity inhibition. The method, boiled down:
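Colorimetric DTNB readout of acetylthiocholine hydrolysis, 10 min at room temperature, after 30 min room-temperature exposure of 50 mU/mL recombinant human enzyme to compound; DMSO vehicle control.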
A general note: In qHTS, concentration-response curves come from the screen itself.

For experiment [3] the target is unchanged. Description: Acetylcholinesterase (AChE) small molecule antagonists: fluorescence cell-based qHTS assay (AID 1347398). Also: nearly all actives have a fitted effect of over 50% in size. Also: potency is read from the fitted curve at half-maximal effect. The note with it: Potency: AChE activity; outcome: AChE activity. The method, boiled down:
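Cellular AChE activity read as thiocholine from acetylthiocholine hydrolysis, detected by Thiolite Green fluorescence at 490/520 nm after 40 min at room temperature. Compounds were pre-incubated 30 min at 37 C on adherent SH-SY5Y cells.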

Experiment [4] shares this target. Description: Acetylcholinesterase (AChE) small molecule antagonists: enzyme-based qHTS assay with human liver microsomes (AID 1347399). Also: nearly all actives have a fitted effect of over 60% in size. As to conditions: Potency: qHTS inhibition; outcome: qHTS inhibition. An outline of the steps: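 Recombinant human AChE (50 mU/mL in the enzyme mix) and human liver microsomes (0.25 mg/mL final) were preincubated with compound and NADPH (0.25 mg/mL final) for 30 min at 37 C. Acetylthiocholine/DTNB was then added; thiocholine was read colorimetrically after 10 min at room temperature.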
% is scaled to controls: 0 for no effect and ±100 for the full control effect.

As for `Cc1ccccc1C(=O)N1CC/C(=N\OS(=O)(=O)O)c2ccc(Cl)cc21`, the Potency entry in experiment [1], in experiment [2], in experiment [3] and in experiment [4] was “inactive” in each case.
Consider `CCCCCCCCCCCCCCCC(=O)OC(C)C`, for which the Potency entry in experiment [1], in experiment [2], in experiment [3] and in experiment [4] was “inactive” in each case.
In the case of `C=CC(=O)OCCOC1C2CCC1C1CC=CC12` (stereo not given), the activity, negative = inhibition in experiment [1] is 0.351% [at 23.6 µM] (inactive). For the same compound, the activity change, negative = inhibition in experiment [2] is 0.411% [at 23.6 µM] (inactive); in experiment [3], -2.44% [at 23.8 µM] (inactive); in experiment [4], 0.164% [at 23.6 µM] (inactive).
With `O=C=Nc1cccc(C(F)(F)F)c1`, the Potency result in experiment [1], in experiment [2], in experiment [3] and in experiment [4] was “inactive” each time.
On to `N#Cc1ccc(CC(=O)c2cccc(C(F)(F)F)c2)cc1`, for which the Potency entry in experiment [1], in experiment [2], in experiment [3] and in experiment [4] was “inactive” in each case.
For `CCCNC(C)C(=O)Nc1ccccc1C` (stereo not given), the Potency result in experiment [1], in experiment [2], in experiment [3] and in experiment [4] was “inactive” in each case.
In the case of `CCCCCC1=CCCC1=O`, the Potency entry in experiment [1], in experiment [2] and in experiment [4] was “inactive” throughout. Further, the Potency in experiment [3] was 22.9 µM (active) and inactive.
Turning to `c1ccc(CSCc2ccccc2)cc1`, the Potency result in experiment [1], in experiment [2], in experiment [3] and in experiment [4] was “inactive” each time.
In the case of `Cc1cc(Cl)c(C)cc1Cl`, the Potency entry in experiment [1], in experiment [2], in experiment [3] and in experiment [4] was “inactive” each time.
Regarding `CCCC(C)c1ccccc1O` (stereo not given), the Potency entry in experiment [1], in experiment [2], in experiment [3] and in experiment [4] was “inactive” in each case.
On to `CCCCCCCCCCCCCCC(=O)O`, for which the Potency result in experiment [1], in experiment [2], in experiment [3] and in experiment [4] was “inactive” in each case.
On to `O=C(c1ccccc1)c1ccc(Cl)cc1`, for which the Potency entry in experiment [1], in experiment [2], in experiment [3] and in experiment [4] was “inactive” each time.
As to `CC(C)(C)Cl`, the Potency entry in experiment [1], in experiment [2], in experiment [3] and in experiment [4] was “inactive” each time.
In the case of `CN1C(=O)CC(C)(c2ccccc2)C1=O` (stereo not given), the Potency result in experiment [1], in experiment [2], in experiment [3] and in experiment [4] was “inactive” each time.
As for `CC(CC(=O)O)CC(C)(C)C` (stereo not given), the Potency result in experiment [1], in experiment [2], in experiment [3] and in experiment [4] was “inactive” throughout.
In the case of `C[C@]12CCC(=O)C=C1CC[C@@H]1[C@@H]2C(=O)C[C@@]2(C)[C@H]1CC[C@]2(O)C(=O)CO`, the Potency entry in experiment [1], in experiment [2], in experiment [3] and in experiment [4] was “inactive” throughout.
As to `CC(C)(c1ccc(O)cc1)c1ccc(O)cc1`, the Potency entry in experiment [1], in experiment [2], in experiment [3] and in experiment [4] was “inactive” throughout.
For the compound `CCc1nnc(NS(=O)(=O)c2ccc(N)cc2)s1`, the Potency entry in experiment [1], in experiment [2], in experiment [3] and in experiment [4] was “inactive” in each case.
Take `NS(=O)(=O)c1cc2c(cc1Cl)NC(C1CC3C=CC1C3)NS2(=O)=O` (stereo not given): the Potency result in experiment [1], in experiment [2], in experiment [3] and in experiment [4] was “inactive” throughout.
In the case of `CCOC(=O)Cc1cccc2ccccc12`, the Potency result in experiment [1], in experiment [2], in experiment [3] and in experiment [4] was “inactive” in each case.
Take `CC[C@]12CCCN3CCc4c(n(c5ccccc45)[C@@](O)(C(=O)OC)C1)[C@@H]32`: the Potency entry in experiment [1], in experiment [2], in experiment [3] and in experiment [4] was “inactive” in each case.
For the compound `CC(C)(C)c1ccc(C(=O)CCCCl)cc1`, the Potency result in experiment [1], in experiment [2], in experiment [3] and in experiment [4] was “inactive” each time.
Take `Cc1ccc(O)c(-n2nc3ccccc3n2)c1`: the Potency result in experiment [1], in experiment [2], in experiment [3] and in experiment [4] was “inactive” each time.
With `CC(C)(CO)CO`, the Potency result in experiment [1], in experiment [2], in experiment [3] and in experiment [4] was “inactive” throughout.
For the compound `CCCCC/C(=C\c1ccccc1)CO`, the Potency result in experiment [1], in experiment [2], in experiment [3] and in experiment [4] was “inactive” each time.
On to `CCCCOCCOCCO`, for which the Potency result in experiment [1], in experiment [2], in experiment [3] and in experiment [4] was “inactive” throughout.
With `C[Si]1(C)O[Si](C)(C)O[Si](C)(C)O[Si](C)(C)O[Si](C)(C)O1`, the Potency result in experiment [1], in experiment [2], in experiment [3] and in experiment [4] was “inactive” throughout.
Take `CO[C@H]1O[C@H](CO)[C@@H](O)[C@H](O)[C@H]1O`: the Potency entry in experiment [1], in experiment [2], in experiment [3] and in experiment [4] was “inactive” in each case.
Consider `O=C(c1ccc(O)cc1)c1ccc(O)cc1`, for which the Potency entry in experiment [1], in experiment [2], in experiment [3] and in experiment [4] was “inactive” each time.
On to `CO[C@H]1C=CO[C@@]2(C)Oc3c(C)c(O)c4c(O)c(c5c(c4c3C2=O)=NC2(CCN(CC(C)C)CC2)N=5)NC(=O)/C(C)=C\C=C/[C@H](C)[C@H](O)[C@@H](C)[C@@H](O)[C@@H](C)[C@H](OC(C)=O)[C@@H]1C`, for which the Potency entry in experiment [1], in experiment [2], in experiment [3] and in experiment [4] was “inactive” in each case.
